Results reported in PubChem BioAssay (NCATS).
Results filed as inconclusive are left out. Calls of active or inactive are those of the source. Calls come from the whole dose curve; as a rule, active = well fitted inhibition curve with a large enough effect; inconclusive = small, poorly fitted or top-dose-only effect; inactive = flat fitted curve, though single readings scatter.

Key:
Experiment in all cases: qHTS profiling for inhibitors of Plasmodium falciparum proliferation (AID 504749); note: nearly all actives have a fitted effect of over 60% in size
Conditions in all cases: P. falciparum in erythrocytes, SYBR Green DNA, 72 h; series mostly up to 28.7 µM
CP268 = tested on: CP268
Summary of the method: (§1)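 P. falciparum-infected erythrocytes (0.3% parasitemia, 2.5% hematocrit) incubated with compound 72 h at 37 C, 5% CO2. Parasite DNA detected by SYBR Green after lysis, overnight at room temperature; normalised to 0.29 uM artemisinin and DMSO.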

CP269 = tested on: CP269
Summary of the method: as §1

CP286 = tested on: CP286
Summary of the method: as §1

CP291 = tested on: CP291
Summary of the method: as §1

CP297 = tested on: CP297
Summary of the method: as §1

CP305 = tested on: CP305
Summary of the method: as §1

CP315 = tested on: CP315
Summary of the method: as §1

CP325 = tested on: CP325
Summary of the method: as §1

CP329 = tested on: CP329
Summary of the method: as §1

CP335 = tested on: CP335
Summary of the method: as §1

Measured: Potency
Potency is the fitted concentration of half-maximal effect.

CN1CCN(c2c(F)cc3c(=O)c(C(=O)O)cn(CCF)c3c2F)CC1
inactive: CP268 | CP269 | CP286 | CP291 | CP297 | CP305 | CP315 | CP325 | CP329 | CP335

CN1CCN(c2c(F)cc3c(=O)c(C(=O)O)cn4c3c2OCN4C)CC1
inactive: CP268 | CP269 | CP286 | CP291 | CP297 | CP305 | CP315 | CP325 | CP329 | CP335

COC(=O)Nc1nc2ccc(Sc3ccccc3)cc2[nH]1
inactive: CP268 | CP269 | CP286 | CP291 | CP297 | CP305 | CP315 | CP325 | CP329 | CP335

O=P(O)(O)C(O)(Cc1cccnc1)P(=O)(O)O
inactive: CP268 | CP269 | CP286 | CP291 | CP297 | CP305 | CP315 | CP325 | CP329 | CP335

COc1ncnc(NS(=O)(=O)c2ccc(N)cc2)c1OC
inactive: CP268 | CP269 | CP286 | CP291 | CP297 | CP305 | CP315 | CP325 | CP329 | CP335

CNNCc1ccc(C(=O)NC(C)C)cc1
inactive: CP268 | CP269 | CP286 | CP291 | CP297 | CP305 | CP315 | CP325 | CP329 | CP335

Cn1nnc2c(C(N)=O)ncn2c1=O
inactive: CP268 | CP269 | CP286 | CP291 | CP297 | CP305 | CP315 | CP325 | CP329 | CP335

C[C@]12C=CC(=O)C=C1CC[C@@H]1[C@@H]2C(=O)C[C@@]2(C)[C@H]1CC[C@]2(O)C(=O)CO
inactive: CP268 | CP269 | CP286 | CP291 | CP297 | CP305 | CP315 | CP325 | CP329 | CP335

Cc1ncc([N+](=O)[O-])n1CCO
inactive: CP268 | CP269 | CP286 | CP291 | CP297 | CP305 | CP315 | CP325 | CP329 | CP335

COc1ccc(-c2ccc3cc(C(=O)O)ccc3c2)cc1C12CC3CC(CC(C3)C1)C2
inactive: CP268 | CP269 | CP286 | CP291 | CP297 | CP305 | CP315 | CP325 | CP329 | CP335

O=C(O)c1cc(=O)[nH]c(=O)[nH]1
inactive: CP268 | CP269 | CP286 | CP291 | CP297 | CP305 | CP315 | CP325 | CP329 | CP335

CC(C)(Sc1cc(C(C)(C)C)c(O)c(C(C)(C)C)c1)Sc1cc(C(C)(C)C)c(O)c(C(C)(C)C)c1
active: CP286 3980 nM | CP335 3610 nM
inactive: CP268 | CP269 | CP291 | CP297 | CP305 | CP325 | CP329

C#CCN[C@@H]1CCc2ccccc21
inactive: CP268 | CP269 | CP286 | CP291 | CP297 | CP305 | CP315 | CP325 | CP329 | CP335

Nc1[nH]c(=O)ncc1F
inactive: CP268 | CP269 | CP286 | CP291 | CP297 | CP305 | CP315 | CP325 | CP329 | CP335

NC(N)=NC(N)=NCCc1ccccc1
inactive: CP268 | CP269 | CP286 | CP291 | CP297 | CP305 | CP315 | CP325 | CP329 | CP335

CN(C)c1ccc(C(=C2C=CC(=[N+](C)C)C=C2)c2ccc(N(C)C)cc2)cc1
active: CP268 849 nM | CP269 239 nM | CP286 178 nM | CP291 675 nM | CP297 953 nM | CP305 338 nM | CP315 953 nM | CP325 478 nM | CP329 601 nM | CP335 301 nM

Nc1nc(N)c2nc(CNc3ccc(C(=O)NC(CCC(=O)O)C(=O)O)cc3)cnc2n1 (centres undefined)
inactive: CP268 | CP269 | CP286 | CP291 | CP297 | CP305 | CP315 | CP325 | CP329 | CP335

O=NN(CCCl)C(=O)NC1CCCCC1
inactive: CP268 | CP269 | CP286 | CP291 | CP297 | CP305 | CP315 | CP325 | CP329 | CP335

CCN(C)C(=O)Oc1cccc([C@H](C)N(C)C)c1
inactive: CP268 | CP269 | CP286 | CP291 | CP297 | CP305 | CP315 | CP325 | CP329 | CP335
